From PubChem BioAssay (Tox21) come the findings set out here.

For experiment [1], the target named is Acetylcholinesterase (Homo sapiens) (UniProt P22303). The experiment can be described thus: Acetylcholinesterase (AChE) small molecule antagonists: enzyme-based qHTS assay (AID 1347397). Further: nearly all actives have a fitted effect of over 55% in size. The settings on record: Potency: AChE enzyme activity inhibition; outcome: AChE enzyme activity inhibition. The essentials:
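Human recombinant acetylcholinesterase; substrate acetylthiocholine; thiocholine quantified with DTNB (colorimetric). Compound preincubation 30 min RT; reaction 10 min RT.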
A general note: In qHTS, concentration-response curves come from the screen itself.

For experiment [2] the target is unchanged. The experiment is described as follows: Acetylcholinesterase (AChE) small molecule antagonists: fluorescence cell-based qHTS assay (AID 1347398). Further: nearly all actives have a fitted effect of over 50% in size. Further: potency means the concentration at half of the fitted maximal effect. The settings on record: Potency: AChE activity; outcome: AChE activity. The gist of the method:
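Thiocholine generated from acetylthiocholine by SH-SY5Y cell AChE is detected with Thiolite Green (Ex/Em 490/520 nm) after 40 min at room temperature, following 30 min compound pretreatment at 37 C.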

The target is the same in experiment [3]. The experiment can be described thus: Acetylcholinesterase (AChE) small molecule antagonists: enzyme-based qHTS assay with human liver microsomes (AID 1347399). Further: nearly all actives have a fitted effect of over 60% in size. The settings on record: Potency: qHTS inhibition; outcome: qHTS inhibition. The essentials:
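Recombinant human AChE (50 mU/mL in the enzyme mix) and human liver microsomes (0.25 mg/mL final) were preincubated with compound and NADPH (0.25 mg/mL final) for 30 min at 37 C. Acetylthiocholine/DTNB was then added; thiocholine was read colorimetrically after 10 min at room temperature.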

Values without a mark were called inactive. Inconclusive results are not listed. The source made the active and inactive calls. The call rests on the fitted dose curve.
On the % scale 0 is the no-effect control and ±100 the full control effect.

Chain of Acetylcholinesterase (Homo sapiens) (P22303 whole entry, looked up): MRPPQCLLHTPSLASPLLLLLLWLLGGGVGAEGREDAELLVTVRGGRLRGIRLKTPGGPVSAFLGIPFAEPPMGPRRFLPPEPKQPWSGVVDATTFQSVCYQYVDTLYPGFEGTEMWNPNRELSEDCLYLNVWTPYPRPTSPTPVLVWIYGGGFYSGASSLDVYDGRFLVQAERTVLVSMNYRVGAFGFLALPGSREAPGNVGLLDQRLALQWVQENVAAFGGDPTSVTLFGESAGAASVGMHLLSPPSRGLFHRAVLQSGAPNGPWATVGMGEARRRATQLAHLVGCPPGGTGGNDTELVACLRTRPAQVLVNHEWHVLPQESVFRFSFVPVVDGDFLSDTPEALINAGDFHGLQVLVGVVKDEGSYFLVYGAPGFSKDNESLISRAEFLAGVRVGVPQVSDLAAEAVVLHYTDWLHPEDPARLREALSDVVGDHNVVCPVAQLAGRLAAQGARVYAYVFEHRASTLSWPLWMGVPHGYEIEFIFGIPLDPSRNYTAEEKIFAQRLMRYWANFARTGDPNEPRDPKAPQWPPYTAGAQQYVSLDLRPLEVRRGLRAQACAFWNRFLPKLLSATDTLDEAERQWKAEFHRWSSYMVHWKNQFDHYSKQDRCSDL

As for `Cc1oncc1C(=O)Nc1ccc(C(F)(F)F)cc1`, the Potency entry in experiment [1], in experiment [2] and in experiment [3] was “inactive” throughout.

For the compound `COc1ccc2c(c1OC)C(=O)O[C@@H]2[C@H]1c2c(cc3c(c2OC)OCO3)CCN1C`, the Potency entry in experiment [1], in experiment [2] and in experiment [3] was “inactive” throughout.

In the case of `CCCCOC(=O)C(C)O` (stereo not drawn), the Potency result in experiment [1], in experiment [2] and in experiment [3] was “inactive” throughout.

For `O=C(c1ccccc1)C1CCCCC1`, the Potency result in experiment [1], in experiment [2] and in experiment [3] was “inactive” each time.

`CN(C)CCOCCN(C)CCO`: the Potency entry in experiment [1], in experiment [2] and in experiment [3] was “inactive” in each case.

Turning to `COC(=O)[C@H]1[C@H]2C[C@@H]3c4[nH]c5cc(OC)ccc5c4CCN3C[C@H]2C[C@@H](OC(=O)COc2ccc(OC)cc2)[C@@H]1OC`, the Potency result in experiment [1], in experiment [2] and in experiment [3] was “inactive” in each case.

With `O=C(O)C1(C(=O)Nc2ccc(Cl)cc2Cl)CC1`, the Potency entry in experiment [1], in experiment [2] and in experiment [3] was “inactive” in each case.

For `CC(=O)N(CC(=O)N(C)C)c1ccccc1`, the Potency entry in experiment [1], in experiment [2] and in experiment [3] was “inactive” each time.

On to `Nc1ccccc1S(=O)(=O)c1ccccc1`, for which the Potency entry in experiment [1], in experiment [2] and in experiment [3] was “inactive” each time.

Consider `CC(=O)OCC(CCn1cnc2cnc(N)nc21)COC(C)=O`, for which the Potency result in experiment [1], in experiment [2] and in experiment [3] was “inactive” throughout.

Take `O=c1[nH]cnc2ccccc12`: the Potency result in experiment [1], in experiment [2] and in experiment [3] was “inactive” in each case.

As to `CC(C)CCCC(C)NCCC(C)C` (stereo not drawn), the Potency entry in experiment [1], in experiment [2] and in experiment [3] was “inactive” in each case.

Regarding `FC(F)(F)C(F)(F)C(F)(F)C(F)(F)C(F)(F)C(F)(F)CCI`, the Potency entry in experiment [1], in experiment [2] and in experiment [3] was “inactive” each time.

For `C/C=C1\C(=O)C[C@H]2[C@@H]3CCC4=CC(=O)CC[C@]4(C)[C@H]3CC[C@]12C`, the Potency entry in experiment [1], in experiment [2] and in experiment [3] was “inactive” each time.

On to `O=C1C=CCCC1`, for which the Potency entry in experiment [1], in experiment [2] and in experiment [3] was “inactive” in each case.

With `CCN(CC)CCOC(=O)C1(c2ccccc2)CCCC1`, the Potency entry in experiment [1], in experiment [2] and in experiment [3] was “inactive” each time.

For `Nc1nc(N)c(-c2ccccc2)s1`, the Potency entry in experiment [1], in experiment [2] and in experiment [3] was “inactive” throughout.

Take `CCCCCCOC(=O)CC(CC(=O)OCCCCCC)(OC(=O)CCC)C(=O)OCCCCCC`: the Potency result in experiment [1], in experiment [2] and in experiment [3] was “inactive” each time.

Consider `N=C1N=C(N)c2ccccc21`, for which the Potency result in experiment [1], in experiment [2] and in experiment [3] was “inactive” in each case.

For the compound `Nc1cccnc1N`, the Potency result in experiment [1], in experiment [2] and in experiment [3] was “inactive” each time.

For `O=C1CC[C@H](C(=O)N2CCCCC2)N1`, the Potency result in experiment [1], in experiment [2] and in experiment [3] was “inactive” each time.

`COC(=O)C1=C(C)NC(C)=C(C(=O)OCCN2CCN(C(c3ccccc3)c3ccccc3)CC2)C1c1cccc([N+](=O)[O-])c1` (stereo not drawn): the Potency entry in experiment [1], in experiment [2] and in experiment [3] was “inactive” in each case.

Turning to `Cn1c(N)c(N=O)c(=O)n(C)c1=O`, the Potency result in experiment [1], in experiment [2] and in experiment [3] was “inactive” throughout.

For `Cc1ccc2sc3cccc(C)c3c2c1`, the Potency result in experiment [1], in experiment [2] and in experiment [3] was “inactive” throughout.

In the case of `C/C=C/C=C/C=O`, the Potency result in experiment [1], in experiment [2] and in experiment [3] was “inactive” in each case.

Regarding `Nc1ccc(Oc2ccc(N)c(N)c2)cc1`, the Potency result in experiment [1], in experiment [2] and in experiment [3] was “inactive” each time.

In the case of `CC(C(=O)O)c1ccc(C(=O)c2ccccc2)s1` (stereo not drawn), the Potency entry in experiment [1], in experiment [2] and in experiment [3] was “inactive” throughout.

As to `CN1CCCN=C1COC(=O)C(O)(c1ccccc1)C1CCCCC1` (stereo not drawn), the Potency result in experiment [1], in experiment [2] and in experiment [3] was “inactive” in each case.

On to `CCCCCCCCCCCCS(=O)(=O)Cl`, for which the activity change, negative = inhibition in experiment [1] is 0.136% [at 23.6 µM]; in experiment [2] it was 0.319% [at 23.8 µM]; in experiment [3], 0.324% [at 23.6 µM].

Turning to `CNCCCC1c2ccccc2C=Cc2ccccc21`, the outcome in experiment [1], in experiment [2] and in experiment [3] was inactive.

On to `CCCC(=O)O[C@]1(C(=O)CCl)[C@@H](C)C[C@H]2[C@@H]3CCC4=CC(=O)C=C[C@]4(C)[C@@]3(F)C(=O)C[C@@]21C`, for which the Potency entry in experiment [1], in experiment [2] and in experiment [3] was “inactive” throughout.

`Clc1nnc(Cl)c2ccccc12`: the Potency result in experiment [1], in experiment [2] and in experiment [3] was “inactive” throughout.

`O=C(Nc1ccc([N+](=O)[O-])cc1)Nc1ccc([N+](=O)[O-])cc1` (tested in a mixture with another compound): the Potency entry in experiment [1], in experiment [2] and in experiment [3] was “inactive” in each case.

In the case of `COC(=O)c1cc(Cl)ccc1[N+](=O)[O-]`, the Potency entry in experiment [1], in experiment [2] and in experiment [3] was “inactive” throughout.

As for `CN(C)CCCO[C@@H]1[C@H]2OC(C)(C)O[C@H]2O[C@@H]1C(O)CO` (stereo partly drawn), the Potency result in experiment [1], in experiment [2] and in experiment [3] was “inactive” in each case.

For `CCCO`, the Potency result in experiment [1], in experiment [2] and in experiment [3] was “inactive” in each case.

For the compound `Cc1cc(=O)oc2cc(O[C@@H]3SC[C@@H](O)[C@H](O)[C@H]3O)ccc12`, the Potency entry in experiment [1], in experiment [2] and in experiment [3] was “inactive” throughout.

Turning to `CC(=O)Oc1ccc(C(c2ccc(OC(C)=O)cc2)c2ccccn2)cc1`, the Potency result in experiment [1], in experiment [2] and in experiment [3] was “inactive” each time.

Consider `BrCCCCCBr`, for which the Potency result in experiment [1], in experiment [2] and in experiment [3] was “inactive” in each case.

Consider `CS(=O)(=O)c1ccc([C@@H](C[C@H]2CCC(=O)C2)C(=O)Nc2cnccn2)cc1Cl`, for which the Potency entry in experiment [1], in experiment [2] and in experiment [3] was “inactive” in each case.

Turning to `C=C(C)c1ccccc1`, the Potency entry in experiment [1], in experiment [2] and in experiment [3] was “inactive” in each case.

Consider `Clc1nc2ccccc2nc1Cl`, for which the Potency result in experiment [1], in experiment [2] and in experiment [3] was “inactive” throughout.

Take `CCO[Si](CCCSSSSCCC[Si](OCC)(OCC)OCC)(OCC)OCC`: the Potency result in experiment [1], in experiment [2] and in experiment [3] was “inactive” in each case.

Turning to `S=C([S-])NCCNC(=S)[S-].[Mn+2]`, the Potency entry in experiment [1] and in experiment [3] was “inactive” in each case. The Potency in experiment [2] was 39.9 µM (active).

Take `CCN1CCN(c2cc3c(cc2F)c(=O)c(C(=O)O)cn3C2CC2)CC1`: the Potency result in experiment [1], in experiment [2] and in experiment [3] was “inactive” in each case.

Turning to `C=CC1CC2C=CC1C2` (stereo not drawn), the Potency entry in experiment [1], in experiment [2] and in experiment [3] was “inactive” throughout.
